Experimental data taken from PubChem BioAssay (Tox21).
Values joined by “and” are separate entries in the source; they are usually repeats but may differ in a detail not shown here. Equal values may be shown once. Results filed as inconclusive are left out. Entries that show only a call come without a potency. Some compounds were tested as several samples or in several runs, with calls that do not always agree. Active and inactive are the calls of the source. Unless noted, the call rests on the fitted dose curve; in most records, active means well fitted curve in the direction sought with a large enough effect in the repeat runs; inconclusive means weak or mixed curves; inactive means no such curve, though single readings can be large; an effect the other way counts as inactive or inconclusive.

Assays:
[1] = target: Retinoic acid receptor RXR-alpha (Homo sapiens) (UniProt P19793); assay: qHTS assay to identify small molecule agonists of the RXR signaling pathway (AID 1159527; calls by dose curve; further: nearly all actives have a fitted effect of over 35% in size)
Method in brief: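 Agonist mode; 9-cis retinoic acid positive control. HEK 293T UAS-bla reporter cells, 2% charcoal-stripped FBS, 16 hr compound exposure at 37 C/5% CO2. LiveBLAzer B/G FRET substrate 2 hr RT; ex 405, em 460/530 nm.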

[2] = qHTS assay to identify small molecule agonists of the RXR signaling pathway - cell viability counter screen (AID 1159529); further: nearly all actives have a fitted effect of over 50% in size; further: potency means the concentration at half of the fitted maximal effect
Method in brief: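 Luminescence from CellTiter-Glo (30 min, RT) measured viability in the same wells as the beta-lactamase reporter readout. Cells: GeneBLAzer RXR-alpha HEK 293T, 2% charcoal-stripped FBS. Compound exposure 16 hr, 37 C.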

[3] = qHTS assay to identify small molecule antagonists of the retinoid acid receptor (RAR) signaling pathway - cell viability counter screen (AID 1159551); further: nearly all actives have a fitted effect of over 35% in size; further: potency means the concentration at half of the fitted maximal effect
Method in brief: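 In this counter screen, the RARE-luciferase line C3RL4 was exposed for 6 h at 37 C and 5% CO2 to compounds with retinol at 1 uM final. Cellular ATP, read by luminescence, served as the viability measure.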

[4] = target: Luciferin 4-monooxygenase (Photinus pyralis) (UniProt P08659); assay: qHTS assay to identify small molecule inhibitors of firefly luciferase (AID 1224835); further: nearly all actives have a fitted effect of over 25% in size; further: potency means the concentration at half of the fitted maximal effect
Method in brief: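 Inhibition of purified Photinus luciferase is measured by luminescence. Substrate levels (D-luciferin, ATP) sit at their KM values. Each compound is tested in a concentration series.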

[5] = qHTS assay to identify small molecule agonists of the constitutive androstane receptor (CAR) signaling pathway - cell viability counter screen (AID 1224836); further: nearly all actives have a fitted effect of over 45% in size; further: potency means the concentration at half of the fitted maximal effect
Method in brief: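 Viability read-out: CellTiter-Fluor fluorescence after 23 h compound exposure at 37 C/5% CO2 in double-stable HepG2-CYP2B6-hCAR cells, with PK11195 present at 0.75 uM final; compounds tested in 15-point titration.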

[6] = qHTS assay to identify small molecule antagonists of the constitutive androstane receptor (CAR) signaling pathway - cell viability counter screen (AID 1224837); further: nearly all actives have a fitted effect of over 45% in size; further: potency means the concentration at half of the fitted maximal effect
Method in brief: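 CITCO at 50 nM final was added alongside compounds (15 concentrations) to double-stable hCAR/CYP2B6-2.2kb HepG2 cells. Following 23 hr at 37 C, cell viability was quantified by CellTiter-Fluor fluorescence intensity.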

[7] = qHTS assay to identify small molecule antagonists of the estrogen related receptor signaling pathway with the pleiotropic PPARgamma coactivator (PGC) from Tox21 10K library - cell viability counter screen (AID 1224840; active means well fitted cell-killing curve with a large enough effect in the repeat runs, not every such curve was filed as active; further: nearly all actives have a fitted effect of over 40% in size; further: potency means the concentration at half of the fitted maximal effect)
Method in brief: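 Readout: fluorescence intensity from CellTiter-Fluor after 30 min at 37 C/5% CO2. Preceded by 17.5 h treatment of PGC/ERR cells with DMSO-dissolved compounds, added 6 h post-seeding.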

[8] = qHTS assay to identify small molecule agonists of the retinoic acid receptor (RAR) signaling pathway (AID 1159553); further: potency means the concentration at half of the fitted maximal effect
Method in brief: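 In this cell-based screen, 1,000 C3RL4 cells per well were cultured overnight, dosed with test chemicals in DMSO for 6 hr, and assessed for RARE luciferase luminescence.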

[9] = qHTS assay to identify small molecule antagonists of the estrogen related receptor (ERR) signaling pathway - cell viability counter screen (AID 1224818); further: series mostly up to about 46 µM
Method in brief: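 Viability of ERR cells, CellTiter-Fluor fluorescence; 17.5 h compound exposure at 37 C, DMSO vehicle; 30 min reagent incubation at 37 C/5% CO2.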

[10] = qHTS assay to identify small molecule antagonists of the estrogen related receptor (ERR) signaling pathway (AID 1224819;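 further: luminescence from an ERR-driven luciferase reporter measured with One-Glo reagent; series mostly up to about 46 µM; nearly all actives have a fitted effect of over 50% in size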)
Method in brief: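 Seed ERR cells 2,000/well; rest 6 h at 37 C/5% CO2; pin compounds in DMSO; incubate 18 h at 37 C; add One-Glo; wait 30 min at room temperature; measure luminescence.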

[11] = qHTS assay to identify small molecule agonists of the estrogen related receptor (ERR) signaling pathway (AID 1224820)
Method in brief: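 Luminescence readout (One-Glo, 30 min RT) from NTP-supplied ERR cell line exposed to compounds for 18 h at 37 C. Cells seeded 2,000 per well and pre-incubated 6 h before pin-tool compound transfer.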

[12] = tested on: estrogen-related receptor alpha (ERRalpha) with PGC-1alpha coactivator, human; assay: qHTS assay to identify small molecule antagonists of the estrogen related receptor signaling pathway with the pleiotropic PPARgamma coactivator (PGC) (AID 1224821; calls by dose curve;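 further: series mostly up to about 46 µM; lower luminescence signal means antagonism of PGC/ERR signalling; nearly all actives have a fitted effect of over 50% in size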)
Method in brief: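 PGC/ERR reporter cells; 6 h pre-incubation 37 C/5% CO2; pin-tool compound in DMSO, 18 h 37 C; One-Glo added, 30 min RT; luminescence read. qHTS antagonist mode.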

[13] = qHTS assay to identify small molecule antagonists of the estrogen related receptor signaling pathway with the pleiotropic PPARgamma coactivator (PGC) cell viability counter screen (AID 1224822; further: potency means the concentration at half of the fitted maximal effect)
Method in brief: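 17.5 h compound treatment of PGC/ERR cells at 37 C; readout CellTiter-Fluor fluorescence; run alongside the PGC/ERR antagonist screen to flag cytotoxic compounds.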

[14] = qHTS assay to identify small molecule agonists of the estrogen related receptor signaling pathway with the pleiotropic PPARgamma coactivator (PGC) (AID 1224823)
Method in brief: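 Luminescence readout (One-Glo, 30 min RT) from PGC/ERR cell line treated 18 h at 37 C with pin-tool-delivered DMSO compound solutions; cells plated 6 h before dosing. Quantitative HTS format.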

[15] = target: Nuclear receptor subfamily 1 group I member 3 (Homo sapiens) (UniProt Q14994); assay: qHTS assay to identify small molecule agonists of the constitutive androstane receptor (CAR) signaling pathway (AID 1224839); further: nearly all actives have a fitted effect of over 15% in size; further: potency means the concentration at half of the fitted maximal effect
Method in brief: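 Luminescence read-out (ONE-Glo, 30 min, room temperature) from double-stable HepG2-CYP2B6-hCAR cells exposed 24 h to 15-point compound series in presence of 0.75 uM PK11195 final.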

[16] = qHTS assay to identify small molecule antagonists of the estrogen related receptor signaling pathway with the pleiotropic PPARgamma coactivator (PGC) from Tox21 10K library (AID 1224841; call rule not given here; further: actives are mostly falling curves and most rising ones were filed inactive; nearly all actives have a fitted effect of over 50% in size; further: potency means the concentration at half of the fitted maximal effect)
Method in brief: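 One-Glo luminescence, measured after half an hour at room temperature, quantified reporter output of PGC/ERR cells. These had been plated at 2,000 per well, incubated 6 h, dosed with compounds in DMSO, then kept 18 h at 37 C.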

[17] = qHTS assay to identify small molecule agonists of the estrogen related receptor signaling pathway with the pleiotropic PPARgamma coactivator (PGC) from Tox21 10K library (AID 1224842); further: nearly all actives have a fitted effect of over 15% in size
Method in brief: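 Luminescence from One-Glo (30 min, room temperature) measured after PGC/ERR cells had 18 h at 37 C with pinned compound (23 nL in DMSO). Cells had been seeded at 2,000 per well and pre-incubated 6 h.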

[18] = target: Nuclear receptor subfamily 1 group I member 3 (Homo sapiens) (UniProt Q14994); assay: qHTS assay to identify small molecule antagonists of the constitutive androstane receptor (CAR) signaling pathway (AID 1224838); further: nearly all actives have a fitted effect of over 40% in size; further: potency means the concentration at half of the fitted maximal effect
Method in brief: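 Inhibition of CITCO-driven (50 nM final) CYP2B6 reporter expression is measured in HepG2 cells stably carrying hCAR. Fifteen compound concentrations are applied for 24 h at 37 C, followed by luciferase luminescence.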

[19] = qHTS assay to identify small molecule antagonists of the retinoic acid receptor (RAR) signaling pathway (AID 1159552; further: nearly all actives have a fitted effect of over 50% in size; further: potency means the concentration at half of the fitted maximal effect)
Method in brief: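 Luminescence from a RARE luciferase reporter in C3RL4 cells served as read-out. Cells received compounds together with 1 uM final retinol and incubated 6 hr at 37 C before detection reagent was added for 30 min at room temperature.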

[20] = qHTS assay to identify small molecule antagonists of the estrogen related receptor (ERR) signaling pathway from Tox21 library - cell viability counter screen (AID 1224834); further: nearly all actives have a fitted effect of over 30% in size; further: potency means the concentration at half of the fitted maximal effect
Method in brief: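 Counter screen run in ERR cells (2,000 cells/well): cells pre-incubated 6 h, then treated with compounds for 17.5 h at 37 C. Fluorescence was read 30 min after CellTiter-Fluor addition.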

Sequence of Luciferin 4-monooxygenase (Photinus pyralis) (P08659 whole entry, looked up): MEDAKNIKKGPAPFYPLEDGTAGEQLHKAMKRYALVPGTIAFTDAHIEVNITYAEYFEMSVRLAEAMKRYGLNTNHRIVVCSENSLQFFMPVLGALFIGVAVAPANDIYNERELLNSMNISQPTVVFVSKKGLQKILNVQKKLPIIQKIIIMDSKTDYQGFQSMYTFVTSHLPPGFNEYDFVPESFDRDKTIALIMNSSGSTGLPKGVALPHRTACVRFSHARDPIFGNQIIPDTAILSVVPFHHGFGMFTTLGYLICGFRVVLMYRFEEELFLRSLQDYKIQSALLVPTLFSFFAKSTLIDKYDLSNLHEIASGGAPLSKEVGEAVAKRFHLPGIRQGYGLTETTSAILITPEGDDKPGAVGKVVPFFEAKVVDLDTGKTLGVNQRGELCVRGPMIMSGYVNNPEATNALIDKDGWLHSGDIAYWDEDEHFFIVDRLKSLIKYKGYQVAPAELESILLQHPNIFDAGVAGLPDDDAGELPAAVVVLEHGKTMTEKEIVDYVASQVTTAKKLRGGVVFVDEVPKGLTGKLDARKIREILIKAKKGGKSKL
Sequence of Nuclear receptor subfamily 1 group I member 3 (Homo sapiens) (Q14994 whole entry, looked up): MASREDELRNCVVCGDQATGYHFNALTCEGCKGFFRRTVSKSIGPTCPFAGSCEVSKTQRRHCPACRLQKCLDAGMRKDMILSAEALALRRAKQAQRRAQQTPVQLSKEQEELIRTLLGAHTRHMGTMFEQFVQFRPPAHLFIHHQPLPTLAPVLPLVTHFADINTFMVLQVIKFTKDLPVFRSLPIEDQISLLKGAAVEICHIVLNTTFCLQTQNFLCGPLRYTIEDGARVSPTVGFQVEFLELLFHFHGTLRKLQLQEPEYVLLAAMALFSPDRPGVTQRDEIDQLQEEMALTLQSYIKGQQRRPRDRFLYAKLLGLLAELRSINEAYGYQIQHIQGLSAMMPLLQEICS
Sequence of Retinoic acid receptor RXR-alpha (Homo sapiens) (P19793 whole entry, looked up): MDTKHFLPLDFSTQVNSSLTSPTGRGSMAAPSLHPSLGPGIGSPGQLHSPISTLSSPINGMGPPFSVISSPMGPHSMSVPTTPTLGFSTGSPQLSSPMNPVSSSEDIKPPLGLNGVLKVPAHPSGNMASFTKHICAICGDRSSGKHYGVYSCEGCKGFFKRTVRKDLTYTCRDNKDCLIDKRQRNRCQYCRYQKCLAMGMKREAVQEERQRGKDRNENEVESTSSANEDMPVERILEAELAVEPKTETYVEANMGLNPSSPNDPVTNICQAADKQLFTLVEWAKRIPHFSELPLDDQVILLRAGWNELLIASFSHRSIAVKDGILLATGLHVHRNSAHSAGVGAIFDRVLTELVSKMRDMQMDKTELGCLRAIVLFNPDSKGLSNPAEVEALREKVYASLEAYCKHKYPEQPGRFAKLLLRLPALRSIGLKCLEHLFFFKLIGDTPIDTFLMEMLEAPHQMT

SMILES: CCOC(N)=O
- Potency [1]: inactive
- Potency [2]: inactive
- Potency [3]: inactive
- Potency [4]: inactive
- Potency [5]: inactive
- Potency [6]: inactive
- Potency [7]: inactive

SMILES: C1=CC2C3C=CC(C3)C2C1 (stereo not given)
- Potency [2]: inactive
- Potency [3]: inactive
- Potency [8]: inactive
- outcome [9]: inactive
- Potency [10]: inactive
- outcome [11]: inactive
- outcome [12]: inactive
- Potency [13]: inactive
- outcome [14]: inactive
- Potency [4]: inactive
- Potency [6]: inactive
- Potency [15]: inactive
- Potency [7]: inactive
- Potency [16]: 60 µM (active)
- Potency [17]: inactive

SMILES: CNNCc1ccc(C(=O)NC(C)C)cc1
- Potency [1]: inactive
- Potency [2]: inactive
- Potency [3]: inactive
- Potency [5]: inactive
- Potency [6]: inactive
- Potency [18]: inactive
- Potency [7]: inactive

SMILES: CC/C(=C(\c1ccccc1)c1ccc(OCCN(C)C)cc1)c1ccccc1
- Potency [2]: 15.5 µM (active) [middle of 5 runs]
- Potency [3]: 61.5 µM (active) and 61.1 µM (active) and 54.9 µM (active)
- Potency [19]: 54.4 µM (active) [middle of 5 runs]
- Potency [13]: 27.6 µM (active)
- Potency [20]: 54.4 µM (active) and 54.9 µM (active) and 61.1 µM (active)

SMILES: O=C1NS(=O)(=O)c2ccccc21
- Potency [2]: inactive
- Potency [3]: inactive
- Potency [8]: inactive
- Potency [20]: inactive
- Potency [5]: inactive
- Potency [6]: inactive
- Potency [7]: inactive

SMILES: CC(=O)CC(c1ccccc1)c1c(O)c2ccccc2oc1=O (stereo not given)
- Potency [2]: inactive
- Potency [3]: inactive
- Potency [5]: inactive
- Potency [6]: inactive
- Potency [7]: inactive

SMILES: NC(=O)n1c(O)c(C(=O)c2cccs2)c2cc(Cl)ccc21
- Potency [3]: inactive
- Potency [19]: inactive
- Potency [8]: inactive
- Potency [4]: 30.9 µM (active)
- Potency [18]: inactive
- Potency [15]: 13.3 µM (active)

SMILES: CCN(Cc1c(F)cccc1Cl)c1c([N+](=O)[O-])cc(C(F)(F)F)cc1[N+](=O)[O-]
- Potency [2]: 9.77 µM (active)
- Potency [3]: inactive
- Potency [8]: inactive
- Potency [4]: inactive
- Potency [5]: inactive
- Potency [6]: inactive
- Potency [18]: inactive
- Potency [15]: 7.7 µM (active)
- Potency [7]: inactive
- Potency [17]: inactive

SMILES: CCOc1ccc(NC(C)=O)cc1
- Potency [1]: inactive
- Potency [2]: inactive
- Potency [3]: inactive
- Potency [4]: inactive
- Potency [5]: inactive
- Potency [6]: inactive
- Potency [7]: inactive
- Potency [16]: inactive
- Potency [17]: inactive

SMILES: CCCCCCCCCCCCCCCC[N+](C)(C)Cc1ccccc1
- Potency [2]: 17.9 µM (active) and 14 µM (active) and 4.25 µM (active)
- Potency [3]: 79.4 µM (active) and 62.2 µM (active) and 29.8 µM (active)
- Potency [19]: 56.2 µM (active) and 27.8 µM (active) and 23.7 µM (active)
- Potency [20]: 63.1 µM (active) and 49.4 µM (active) and 23.7 µM (active)
- Potency [4]: inactive
- Potency [5]: inactive
- Potency [18]: inactive
- Potency [15]: inactive
- Potency [7]: 63.1 µM (active) and 49.4 µM (active) and inactive
- Potency [16]: 31.6 µM (active) and 24.8 µM (active) and 10.6 µM (active)
- Potency [17]: inactive

SMILES: C=C1CC[C@H](O)C/C1=C\C=C1/CCC[C@]2(C)[C@@H]([C@H](C)CCCC(C)C)CC[C@@H]12
- Potency [2]: 24.3 µM (active)
- Potency [3]: inactive
- Potency [19]: inactive
- Potency [5]: inactive
- Potency [18]: inactive
- Potency [15]: inactive

SMILES: CN(C)C(=S)SC(=S)N(C)C
- Potency [2]: 5.02 µM (active) and 3.89 µM (active) and 1.9 µM (active)
- Potency [3]: 48.6 µM (active)
- Potency [19]: 1.77 µM (active) and 1.93 µM (active) and 2.37 µM (active)
- Potency [8]: 0.668 µM (active)
- Potency [4]: 25.8 µM (active) and 11.2 µM (active) and 12.3 µM (active)
- Potency [5]: 2.22 µM (active) and 1.72 µM (active) and 3.76 µM (active)
- Potency [6]: 1.57 µM (active) and 1.72 µM (active) and 2.37 µM (active)
- Potency [18]: 1.25 µM (active) and 1.54 µM (active) and 2.37 µM (active)
- Potency [15]: inactive
- Potency [7]: 1.25 µM (active) and 1.37 µM (active) and 1.68 µM (active)
- Potency [16]: 1.25 µM (active) and 1.22 µM (active) and 2.37 µM (active)
- Potency [17]: inactive
